Screening results: PubChem BioAssay, National Center for Advancing Translational Sciences (NCATS)
The list is not random: actives were taken first. Their share in the collection is about 2.8%.
Pol iota inh: inhibitors of human DNA polymerase iota; 390,000 compounds, 1% hits; Potency, µM (doses to about 115 µM), for inactives: at the highest dose activity, negative = inhibition, usual class: inhibitors; Q9UNA4; AID 588590; Pol iota fluorescent replication assay, 10 min; also: potency is read from the fitted curve at half-maximal effect
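Pol iota at 10 nM preincubated 15 min with compounds at room temperature; reaction started with fluorescent substrate, 50 nM final. Fluorescence read kinetically at 0 and 10 min; buffer-only wells as negative control.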
POLK inh: DNA polymerase kappa (human) inhibition | purified Pol kappa, fluorescent DNA synthesis assay, 10 min | Q9UBT6 | 400,000 compounds, 0.53% hits | Potency, µM (doses to about 107 µM), inactives show at the top dose activity, negative = inhibition, usual class: inhibitors; also: potency is read from the fitted curve at half-maximal effect; % is scaled to controls: 0 for no effect and ±100 for the full control effect
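Fluorescent qHTS in 1536-well format: enzyme (10 nM) and compound sat 15 min at room temperature before 50 nM substrate (final) was added. Signal taken at 0 and 10 min; no-enzyme buffer wells were negative controls.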
FEN1 inh: human FEN1 inhibition. Recombinant FEN1 flap cleavage, fluorescence, 15 min. Potency, µM (highest dose often 114 µM), without a hit: top-dose activity change, negative = inhibition, actives largely listed as inhibitors. P39748. 390,000 compounds, 0.35% hits; also: potency is read from the fitted curve at half-maximal effect; % is scaled to controls: 0 for no effect and ±100 for the full control effect; nearly all actives have a fitted effect of over 65% in size
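Read-out was taken twice, immediately and after 15 min, following addition of 50 nM substrate to 10 nM FEN1 that had sat with test compound for 15 min at room temperature. Curves came from a four-parameter Hill model.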
Pol beta inh: inhibitors of human DNA polymerase beta. Potency, µM (doses to about 114 µM), inactives show at the highest dose activity change, negative = inhibition, hits mostly inhibitors. 340,000 compounds, 1.3% hits. Pol beta primer extension/strand displacement, fluorescence kinetic. P06746; also: potency is read from the fitted curve at half-maximal effect; % is scaled to controls: 0 for no effect and ±100 for the full control effect
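Pol beta (10 nM) was preincubated with compound for 15 min at room temperature. The reaction was then started with 50 nM substrate and read immediately and after a further 10 min at room temperature.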
PI5P4K alpha inh: inhibitors of human PI5P4K alpha | P48426 | PI5P4Kalpha enzyme, ADP-Glo luminescence, 60 min; stronger effect = lower value | max response, % | 330,000 compounds, 1.2% hits | AID 652105; active = max response of -50% or lower; inconclusive = between -30% and -50%; inactive = -30% or higher; also: value at the top dose of about 77 µM; % is scaled to controls: 0 for no effect and ±100 for the full control effect
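Compounds were pin-transferred onto PI5P4Kalpha and substrate in HEPES pH 7.4 buffer with EGTA, CHAPS and 5% DMSO. ATP (5 microM final) started the reaction, which ran 60 minutes at room temperature before ADP-Glo detection.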
POLH inh: DNA polymerase eta (human) inhibition | Q9Y253 | recombinant Pol eta, fluorescent DNA replication assay | Potency, µM (series often up to 114 µM), for the others: top-dose activity change, negative = inhibition, most hits filed as inhibitors | 390,000 compounds, 1.2% hits; also: potency is read from the fitted curve at half-maximal effect; % is scaled to controls: 0 for no effect and ±100 for the full control effect
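Pol eta at 10 nM preincubated with compounds 15 min at room temperature; reaction started with fluorescent substrate (50 nM final) and read kinetically at 0 and 10 min.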
An asterisk follows results filed as active; u = inconclusive; x = no result given; [ ] = dose if it differs, or a comment. Unless noted, calls follow the shape of the dose curve; as a rule, active = well fitted curve in the direction sought with a large enough effect; inconclusive = small, poorly fitted or top-dose-only effect, or another doubt; inactive = no such curve, though single readings can be large; an effect the other way counts as inactive or inconclusive.

SMILES	Pol iota inh	POLK inh	FEN1 inh	Pol beta inh	PI5P4K alpha inh	POLH inh
COc1ccc(N2Cc3cccc(C(=O)Nc4ccc(C)c(C)c4)c3C2=O)cc1	u	-27%	0%	11µM*	x	-24%
Cc1cc(C)n(-c2nc(N(c3ccccc3)c3ccccc3)nc(-n3nc(C)cc3C)n2)n1	7%	3%	-23%	-8%	x	-14%
CCN(C)C1CN(Cc2cn(Cc3cccc(C(F)(F)F)c3)nn2)S(=O)(=O)C1 (centres undefined)	x	x	x	x	2	x
COc1cc(OC)c(C#N)c(S(=O)(=O)Cc2ccccc2)c1	-9%	-5%	-6%	7%	-15	3%
CCOC(=O)C1C(c2ccc(O)c(O)c2)NC(=S)NC1(O)C(F)(F)F (centres undefined)	-6%	-8%	14%	2%	-4	-12%
Cc1ccccc1-c1nc(NCc2cccs2)c2ccccc2n1	x	-6%[60.1 µM]	x	x	x	x
NC(=O)c1ccsc1NC(=O)c1ccc(N2CCCC2=O)cc1	u	u	u	32µM*	-11	25µM*
CCOc1ccccc1/C=C(\C#N)C1=CCCC1	46%	-1%	-6%	1%	-1	-20%
CCn1c(SCC(=O)Nc2sccc2C(N)=O)nnc1C1CC1	56µM*	u	14%	x	u	-9%
CCCCNc1c(-c2ccc(OC)c(SC3CCCCC3)c2)nc2ccc(C)cn12	-15%	-17%	-14%	x	17	-27%
COc1cc(-c2noc(-c3ccc(NCc4ccccc4)c([N+](=O)[O-])c3)n2)cc(OC)c1OC	-8%	-15%	4%	45µM*	x	-16%
N=c1c(C(=O)NCc2ccco2)cc2c(=O)n3ccccc3nc2n1CCc1ccccc1	u	-27%	-23%	32µM*	-15	u
O=C(O)c1cc(N/N=C/c2ccc(-c3ccccc3)cc2)ccc1Cl	-6%	-2%	5%	89µM*	u	u
CC(C)Cn1c(CN2CCN(c3cccc(Cl)c3)CC2)nc2c1c(=O)[nH]c(=O)n2C	24%	-3%	-5%	13%	x	-16%
Cc1nc(SCC#N)c2c3c(sc2n1)CCC3	21%	-7%	-4%	29%	5	-13%
COc1cc(NC(=O)c2ccccc2)c(OC)cc1NC(=O)CSc1[nH]c(=O)cc(C)c1C#N	-4%	2%	11%	u	2	-22%
O=C(CSc1nc2c([nH]c3ccccc32)c(=O)n1-c1ccccc1)N1CCCC1	-5%	-3%[60.1 µM]	-14%	20µM*	x	-10%
COc1cccc(C2CC(c3ccc(NS(C)(=O)=O)cc3)=NN2C(=O)c2ccccc2)c1OC (centres undefined)	89µM*	-22%	-12%	-7%	u	u
CC(=O)N1CCc2c(sc3c2c(=O)n(-c2cc(Cl)ccc2C)c(=O)n3Cc2ccccc2F)C1	-9%	5%	-13%	-6%	x	-5%
CCc1cc2c(SCC(=O)NC3CCCC3)ncnc2s1	x	x	x	x	2	-4%
Cc1ccc2nc(NCc3ccco3)c(C=NCc3ccco3)c(=O)n2c1	1%	-14%	-2%	28µM*	x	-6%
CCOC(=O)c1cc2c(=O)n3ccccc3nc2n(Cc2ccco2)c1=NC(=O)c1cccc(Br)c1	40µM*	2%[60.1 µM]	u	22µM*	x	1%
